# From PubChem BioAssay
# This excerpt belongs to a sample that is enriched for hits.
# HT1080 IDH1KD tx – HT-1080 IDH1 knockdown cell toxicity (counter line) | HT-1080 IDH1 knockdown viability, ATP luminescence, 48 h | Potency, µM (top dose mostly 46.1 µM), for inactives: top-dose activity, negative = toxicity, actives largely listed as cytotoxic | 360,000 tested, 2% active;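 further: potency means the concentration at half of the fitted maximal effect; 0% = DMSO wells and -100% = cell-free medium wells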
#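 Using the IDH1-knockdown HT-1080 line run in the same batch and compound series as the NT line, viability after 48 h at 37 °C was determined by CellTiter-Glo luminescence and expressed as % activity.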
# HT1080-NT tox – kills 2HG-producing HT-1080-NT fibrosarcoma cells; HT-1080-NT fibrosarcoma viability, CellTiter-Glo ATP luminescence, 48 h; Potency, µM (series often up to 46.1 µM), without a hit: at the highest dose activity, negative = less viability, most hits filed as cytotoxic; 360,000 tested, 1.6% active; AID 686970;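 further: NT is the 2HG producing partner of a matched IDH1 knockdown line; potency means the concentration at half of the fitted maximal effect; 0% = DMSO-treated cells and -100% = media-only wells without cells; nearly all actives have a fitted effect of over 55% in size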
#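 A 48-hour cytotoxicity screen used HT-1080-NT cells plated 2 hours before compound delivery. ATP-based CellTiter-Glo luminescence measured viability, normalized to DMSO and no-cell controls.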
# DT40 TDP1 CPT – DT40-hTDP1 cell growth loss with CPT. chicken DT40 Tdp1-/-;hTDP1 cells + 20 nM CPT, ATP luminescence, 48 h. Potency, µM (highest dose often 46.2 µM), without a hit: at the top dose activity change, negative = growth inhibition, hits mostly inhibitors. 420,000 tested, 12% active; further: potency means the concentration at half of the fitted maximal effect; nearly all actives have a fitted effect of over 55% in size
#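 Cell growth measured by CellTiter-Glo luminescence after a minimum 48 h, 37 C compound exposure with 20 nM CPT in Tdp1-knockout DT40 cells stably expressing hTDP1, seeded 400/well; qHTS titration format.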
# 12-LOX inh – blocks human arachidonate 12S-lipoxygenase. P18054. Potency, µM (doses to about 108 µM), for the others: top-dose activity change, negative = inhibition, most hits filed as inhibitors. 580,000 tested, 1.1% active. AID 1671190. purified 12hLO, xylenol orange hydroperoxide absorbance; further: potency means the concentration at half of the fitted maximal effect
# Target sequence (P18054 whole entry, looked up): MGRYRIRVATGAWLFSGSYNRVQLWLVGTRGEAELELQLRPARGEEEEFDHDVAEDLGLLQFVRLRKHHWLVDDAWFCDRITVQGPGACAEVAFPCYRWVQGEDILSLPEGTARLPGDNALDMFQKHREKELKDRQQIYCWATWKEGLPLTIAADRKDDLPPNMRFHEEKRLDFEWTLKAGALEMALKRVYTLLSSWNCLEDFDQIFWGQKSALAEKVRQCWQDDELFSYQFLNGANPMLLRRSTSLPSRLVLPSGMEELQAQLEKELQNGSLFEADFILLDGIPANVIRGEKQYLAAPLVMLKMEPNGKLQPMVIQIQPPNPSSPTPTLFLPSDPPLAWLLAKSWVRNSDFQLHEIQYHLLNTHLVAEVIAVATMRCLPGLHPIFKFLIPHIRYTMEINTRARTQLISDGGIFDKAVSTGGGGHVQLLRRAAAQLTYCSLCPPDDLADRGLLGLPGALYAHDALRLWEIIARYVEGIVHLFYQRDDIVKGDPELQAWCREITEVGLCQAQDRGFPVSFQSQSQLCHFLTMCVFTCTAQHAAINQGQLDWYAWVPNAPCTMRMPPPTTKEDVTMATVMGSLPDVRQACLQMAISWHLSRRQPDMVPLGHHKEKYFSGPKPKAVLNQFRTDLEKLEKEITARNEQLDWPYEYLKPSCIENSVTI
#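 Purified human 12hLO (150 nM final) in 25 mM Hepes, 0.01% Triton X-100, pH 7.0 was preincubated 15 min at room temperature with compound. Then 40 uM arachidonic acid was added, 30 min. Hydroperoxide was read by Fe-XO absorbance ratio 573/405 nm.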
# TDP1 cell noCPT – qHTS for Inhibitors of human tyrosyl-DNA phosphodiesterase 1 (TDP1): qHTS in cells in absence of CPT | DT40 Tdp1-/- hTDP1 cells, no CPT, ATP luminescence, 48 h | Potency, µM (top dose mostly 46.2 µM), for the others: at the top dose activity change, negative = growth inhibition, actives largely listed as inhibitors | 420,000 tested, 15% active; further: potency means the concentration at half of the fitted maximal effect; nearly all actives have a fitted effect of over 55% in size
#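 Growth of hTDP1-complemented DT40 Tdp1-knockout cells is measured by ATP luminescence after at least 48 hr compound exposure at 37 °C, with DMSO substituting for the 20 nM CPT used in the parallel screen.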
# IL-1B inflam inh – inflammasome signaling inhibition, IL-1 beta readout. THP-1 LPS/ATP IL-1B secretion, AlphaLISA, 16 h; active compounds read low. AID 743279. 360,000 tested, 4.7% active. activity change, % at 57.5 µM; in the data active means activity change below about -50%; inconclusive means mostly about -30% to -49%
#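 THP-1 cells pretreated 1 hr with compounds (up to 57.5 uM final), then stimulated with LPS (250 ng/mL final) plus ATP (1.25 mM final); secreted IL-1B measured by AlphaLISA after 16 hr, decreased signal indicating inhibition.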
# * marks the source's active call; other numbers are inactive results; u = inconclusive; x = no result given; [ ] = dose if it differs, or a comment. Unless noted, the call rests on the fitted dose curve; in most records, active means well fitted curve in the direction sought with a large enough effect; inconclusive means small, poorly fitted or top-dose-only effect, or another doubt; inactive means no such curve, though single readings can be large; an effect the other way counts as inactive or inconclusive. Unless noted, on the % scale 0 is the no-effect control and ±100 the full control effect.
SMILES,HT1080 IDH1KD tx,HT1080-NT tox,DT40 TDP1 CPT,12-LOX inh,TDP1 cell noCPT,IL-1B inflam inh
N#C/C(=C\c1cn(-c2ccccc2)nc1-c1cccnc1)c1nnc2n1CCCCC2,-18.2%,-27.7%,u,0.0%,u,-61.1*
Oc1ccc(/C=N/Nc2nc(-c3cccnc3)nc3ccccc23)c(O)c1,u,u,23.1µM*,0.1%,4.11µM*,-12.8
CSc1ccc(/C=C/c2nc3ccccc3n2S(=O)(=O)c2cccc(Cl)c2)cc1,x,x,13µM*,-18.4%,10.3µM*,x
O=C(Nc1ccccc1N1CCCC1)C1=COCCO1,4.3%,0.0%[9.24 µM],-11.1%,11.1%,5.2%,8.1
Cc1cc(NC(=O)COC(=O)C2CSC3(C)CCC(=O)N23)ccc1Br (stereo not drawn),11.6%,0.0%,u,0.0%,-5.2%,-18.3
Cc1cccc(-n2ncc(C(=O)N3CCN(C4CCCCC4)CC3)c2C2CCN(C(=O)OC(C)(C)C)CC2)c1,x,x,16.4µM*,-8.6%,20.6µM*,x
CCN(CCCNC(=O)CC1=C2CCCCC2NC1=O)c1ccccc1 (stereo not drawn),x,x,x,-1.1%,x,x
COc1cccc2sc(Nc3nnc(-c4cccs4)o3)nc12,u,-28.5%,3.66µM*,-2.7%,8.2µM*,75.3
C(=N\Nc1nc2ccccc2[nH]1)/c1ccccc1,6.3%,-0.7%,u,8.7%,u,-94.5*
O=[N+]([O-])c1cccc(C2Nc3cccc4cccc(c34)N2)c1,4.0%,5.2%,u,u,20.6µM*,-8.0
COc1ccc(CNC(=O)Cn2c(SCC(=O)Nc3ccc(OC)cc3)nc3ccccc32)cc1,x,x,u,-2.1%,u,x
COc1cccc2cc(-c3nnc(-c4ccccc4)o3)c(=O)oc12,19.8%,24.3%,0.8%,-11.9%,-16.9%,u
Nc1ncncc1-c1ccc(F)cc1,0.7%,-11.1%,-6.4%,0.2%,u,-12.4
COc1ccc(-c2nc(-c3ccccc3)nc(N3CCN(C)CC3)c2C#N)cc1,0.0%,4.5%,u,-12.0%,u,-20.6
COC(=O)C(C)NC(=O)C12CC3CC(CC(Br)(C3)C1)C2 (stereo not drawn),x,x,x,-22.3%,x,x
Cc1c(C(=O)Nc2ccccc2NS(=O)(=O)c2cccs2)cccc1[N+](=O)[O-],x,x,x,-4.0%,x,x
CCCNC(=O)N1CCCC(Cc2ncc(C)n2Cc2ccccc2)C1 (stereo not drawn),x,x,x,33.1%,x,x
COc1ccc(CNC(=O)C2CC(c3ccccc3[N+](=O)[O-])=NO2)cc1 (stereo not drawn),-0.1%,-1.0%,-22.4%,-4.5%,-20.4%,5.0
CCCCCCCCCCCCCCCC[N+](C)(C)Cc1ccccc1,x,x,1.19µM*,u,0.944µM*,x
Cc1ccc(Cn2cc(S(=O)(=O)c3ccc(C)cc3)c(=O)c3cc(F)c(N4CCCC4)cc32)cc1,x,x,u,7.9%,u,x
CCc1ccc(CN(C)C(C)C(=O)NCc2ccccc2)cc1 (stereo not drawn),-3.1%,-3.5%,u,0.0%,7.31µM*,-1.3
Cc1cccc2nc(-c3cccc(NS(=O)(=O)c4ccccc4)c3)cn12,x,x,u,-5.4%,23.1µM*,x
Cc1oc(-c2ccccc2)nc1C(=O)Nc1ccc(S(=O)(=O)N(C)Cc2ccccc2)cc1,x,x,x,-26.7%,x,x
COc1ccc(C)cc1NC(=O)c1cc(S(=O)(=O)N2CCC(C)CC2)ccc1F,x,x,16.4µM*,-22.7%,20.6µM*,x
Cc1ccc(SCCC(=O)OC(C)C(=O)Nc2ccc(C(N)=O)cc2)cc1 (stereo not drawn),x,x,x,-34.1%,x,x
SMILES,HT1080 IDH1KD tx,HT1080-NT tox,DT40 TDP1 CPT,12-LOX inh,TDP1 cell noCPT,IL-1B inflam inh
N#CC1=C(N)NC(SCc2ccc(F)cc2)=C(C#N)C12CCCCC2,23.1µM*,20.6µM*,23.1µM*,u,25.9µM*,-9.3
O=C(NCC1CCCO1)c1csc(Nc2cccc3ccccc23)n1 (stereo not drawn),-6.4%,u,18.4µM*,4.3%,14.6µM*,-14.0
Cc1ccc(C)c(Cn2c3ccccc3c3cnn(CC(=O)NCc4ccccn4)c(=O)c32)c1,-14.6%,-22.6%,u,40.8%,u,14.2
Cn1c(/C(C#N)=C(\O)c2ccc(Br)s2)nc2ccccc21,0.0%,-0.8%,21.7%,-20.4%,u,40.8
CCOc1ccc(NC(=O)c2ccc(N3CC4CC(C3)c3cccc(=O)n3C4)c(NC(=O)c3ccncc3)c2)cc1 (stereo not drawn),-2.1%,1.9%,-19.5%,-23.0%,-6.2%,-10.3
C=CCOc1ccc(C2NC(=S)NC3=C2CCc2ccccc23)cc1 (stereo not drawn),-24.4%,-3.0%,u,u,u,26.9
CC(C)Cn1c(N)c(C(=O)CSc2ccc3c(c2)OCCO3)c(=O)n(C)c1=O,u,-15.2%,4.11µM*,-6.4%,3.66µM*,-7.9
